Assay results as given in PubChem BioAssay (Tox21).
Results filed as inconclusive are left out. Activity calls are given as the source filed them. Unless noted, calls follow the shape of the full dose curve.

Assays:
[1] = qHTS assay to identify small molecule antagonists of the vitamin D receptor (VDR) signaling pathway - cell viability counter screen (AID 743225; active = well fitted curve in the direction sought with a large enough effect in the repeat runs; an effect the other way counts as inactive or inconclusive; also: % is scaled to controls: 0 for no effect and ±100 for the full control effect; nearly all actives have a fitted effect of over 50% in size)
Summary of the method: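 Cytotoxicity toward the VDR-bla HEK 293T line was scored by ATP-based CellTiter-Glo luminescence, read in the wells already used for the beta-lactamase readout after 16 h compound treatment under 3 nM 1-alpha,25-dihydroxyvitamin D3 stimulation.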

[2] = qHTS assay to identify small molecule agonists of the NFkB signaling pathway (AID 1159509; active = well fitted curve in the direction sought with a large enough effect in the signal ratio in the repeat runs, not every such curve was filed as active; the % refers to the signal ratio; also: series mostly up to about 61 µM; % is scaled to controls: 0 for no effect and ±100 for the full control effect)
Summary of the method: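 Pathway activation was measured in ME-180 cells stably expressing beta-lactamase under NF-kB response element control. Substrate cleavage was read as the 460/530 nm emission shift after 5 hr compound incubation.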

[3] = qHTS assay to identify small molecule agonists of the NFkB signaling pathway - cell viability counter screen (AID 1159515); also: series mostly up to about 61 µM; % is scaled to controls: 0 for no effect and ±100 for the full control effect; nearly all actives have a fitted effect of over 55% in size
Summary of the method: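 ME-180 NFkB-bla cells, 2,000/well; overnight attach; compound 5 hr, 37 C/5% CO2; LiveBLAzer substrate 1.5 hr RT; then CellTiter-Glo in same wells, 30 min RT, luminescence read.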

[4] = qHTS assay to identify small molecule agonists of the endoplasmic reticulum stress response signaling pathway (AID 1159516; active = well fitted activation curve with a large enough effect in the signal ratio in the repeat runs, not every such curve was filed as active; the % refers to the signal ratio; also: % is scaled to controls: 0 for no effect and ±100 for the full control effect)
Summary of the method: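 HeLa ESRE-bla reporter line; cpd 5 h, 37 C/5% CO2; LiveBLAzer B/G FRET substrate 2 h RT; ex 405, em 460/530 nm.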

[5] = qHTS assay to identify small molecule agonists of the endoplasmic reticulum stress response signaling pathway - cell viability counter screen (AID 1159517);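 also: HeLa cells carrying an ER stress response element beta-lactamase reporter; series mostly up to about 61 µM; % is scaled to controls: 0 for no effect and ±100 for the full control effect; nearly all actives have a fitted effect of over 50% in size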
Summary of the method: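 In parallel with the ESRE reporter read, cytotoxicity was scored by CellTiter-Glo luminescence (30 min, room temperature) on HeLa ESRE-bla cells dosed for 5 hr.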

[6] = qHTS assay to identify small molecule antagonists of the retinoid-related orphan receptor gamma (ROR-gamma) signaling pathway - cell viability counter screen (AID 1159520; active = well fitted curve in the direction sought with a large enough effect in the repeat runs; an effect the other way counts as inactive or inconclusive; also: % is scaled to controls: 0 for no effect and ±100 for the full control effect; nearly all actives have a fitted effect of over 50% in size)
Summary of the method: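 Tet-on ROR gamma CHO cells were given compounds for 2 hr, then doxycycline hyclate at 1 uM final, and incubated 16 hr at 37 C. Viability was measured as ATP content by CellTiter-Glo luminescence.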

[7] = molecular target: Nuclear receptor ROR-gamma (Homo sapiens) (UniProt P51449); assay: qHTS assay to identify small molecule antagonists of the retinoid-related orphan receptor gamma (ROR-gamma) signaling pathway (AID 1159521; active = well fitted curve in the direction sought with a large enough effect in the repeat runs; an effect the other way counts as inactive or inconclusive;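 also: CHO cells with doxycycline inducible ROR-gamma driving an RORE luciferase reporter; top concentration of the series differs between compounds; % is scaled to controls: 0 for no effect and ±100 for the full control effect; nearly all actives have a fitted effect of over 50% in size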)
Summary of the method: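 Readout: ONE-Glo luciferase luminescence, 30 min at room temperature. System: Tet-on RORγ CHO, RORE-LUC. Sequence: compound 2 h, doxycycline 1 uM final, 16 h at 37 C.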

[8] = qHTS assay to identify small molecule agonists of the AP-1 signaling pathway - cell viability counter screen (AID 1159525); also: nearly all actives have a fitted effect of over 55% in size
Summary of the method: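 Same-well cytotoxicity counter screen of the Tox21 10K library in ME-180 cells. The readout is ATP-dependent luminescence after 5 h compound treatment. Data are normalised to DMSO and tetra n-octyl ammonium bromide controls.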

[9] = qHTS assay to identify small molecule agonists of the AP-1 signaling pathway (AID 1159526); also: % is scaled to controls: 0 for no effect and ±100 for the full control effect
[10] = molecular target: Retinoic acid receptor RXR-alpha (Homo sapiens) (UniProt P19793); assay: qHTS assay to identify small molecule agonists of the RXR signaling pathway (AID 1159527); also: % is scaled to controls: 0 for no effect and ±100 for the full control effect; nearly all actives have a fitted effect of over 35% in size
Sequence of Retinoic acid receptor RXR-alpha (Homo sapiens) (P19793 whole entry, looked up): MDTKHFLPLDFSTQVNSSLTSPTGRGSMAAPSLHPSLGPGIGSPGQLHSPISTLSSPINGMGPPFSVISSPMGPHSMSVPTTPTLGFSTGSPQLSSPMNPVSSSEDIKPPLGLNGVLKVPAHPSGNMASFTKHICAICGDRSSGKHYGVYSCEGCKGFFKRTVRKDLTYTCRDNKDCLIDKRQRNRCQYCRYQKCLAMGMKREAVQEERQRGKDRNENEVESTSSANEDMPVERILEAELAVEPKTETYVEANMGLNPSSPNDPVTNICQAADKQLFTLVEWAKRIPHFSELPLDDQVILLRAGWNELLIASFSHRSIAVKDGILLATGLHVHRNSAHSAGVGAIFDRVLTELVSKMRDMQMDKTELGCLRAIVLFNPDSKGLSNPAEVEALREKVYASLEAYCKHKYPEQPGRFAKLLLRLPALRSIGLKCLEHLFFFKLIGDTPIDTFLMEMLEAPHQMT
Summary of the method: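 Reporter activation is measured as beta-lactamase activity via FRET substrate cleavage (emission 460/530 nm) in HEK 293T cells expressing an RXR-alpha-driven bla construct, following 16 hr compound exposure at 37 C.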

CCC(C)C(C)=O (stereo unspecified)
inactive: outcome [1] | outcome [2] | outcome [3] | outcome [4] | outcome [5] | outcome [6] | outcome [7] | outcome [8] | outcome [9] | Potency [10]

CN1C[C@@H]2C[C@H]1CN2c1cc2c(cc1F)c(=O)c(C(=O)O)cn2C1CC1
inactive: outcome [2] | outcome [3] | outcome [4] | outcome [5] | activity change, negative = inhibition [7] 4.47% [at 19 µM] | viability change, negative = cytotoxic [8] 6.22% [at 15.8 µM] | activation [9] -4.01% [at 15.8 µM] | activation [10] 12.3% [at 15.8 µM]

CCNC(=O)NCc1cccc(Cl)c1
inactive: outcome [1] | outcome [2] | outcome [3] | outcome [4] | outcome [5] | outcome [7] | outcome [8] | outcome [9] | Potency [10]

Cn1nnc2c(C(N)=O)ncn2c1=O
inactive: outcome [1] | outcome [2] | outcome [3] | outcome [4] | outcome [5] | outcome [7] | outcome [8] | outcome [9] | Potency [10]

O/N=C/C=N/O
inactive: outcome [1] | outcome [2] | outcome [3] | outcome [5] | outcome [6] | outcome [7] | outcome [8] | outcome [9] | Potency [10]

CN1CCOC(c2ccccc2)c2ccccc2C1 (stereo unspecified)
inactive: outcome [1] | outcome [2] | outcome [3] | outcome [5] | outcome [7] | outcome [8] | outcome [9] | Potency [10]

CN(C)CC/C=C1/c2ccccc2COc2ccc(CC(=O)O)cc21
inactive: outcome [2] | outcome [3] | outcome [5] | outcome [6] | outcome [7] | outcome [8] | outcome [9] | Potency [10]

C=CCSSCCC
inactive: outcome [2] | outcome [4] | outcome [5] | outcome [6] | outcome [7] | outcome [8] | outcome [9] | Potency [10]

CC1OCCC1=O (stereo unspecified)
inactive: outcome [1] | outcome [2] | outcome [3] | outcome [5] | outcome [6] | outcome [7] | outcome [8] | outcome [9] | Potency [10]

CC(C)CO
inactive: outcome [1] | outcome [2] | outcome [3] | outcome [5] | outcome [6] | outcome [7] | outcome [8] | outcome [9] | Potency [10]

CCC[C@@H]1C[C@@H](C(=O)N[C@@H]([C@H]2O[C@H](SC)[C@H](O)[C@@H](O)[C@H]2O)[C@@H](C)O)N(C)C1
inactive: outcome [1] | outcome [2] | outcome [3] | outcome [5] | outcome [7] | outcome [8] | outcome [9] | Potency [10]

C=C(C)[C@@H]1CC=C(C)C(=O)C1
inactive: outcome [2] | outcome [3] | outcome [5] | outcome [6] | outcome [7] | outcome [8] | outcome [9] | Potency [10]

CC(=O)Nc1ccc(OC(=O)c2ccccc2OC(C)=O)cc1
inactive: outcome [1] | outcome [2] | outcome [3] | outcome [5] | outcome [6] | outcome [7] | outcome [8] | outcome [9] | Potency [10]

C/C(CC(C)C)=N\O
inactive: outcome [1] | outcome [2] | outcome [3] | outcome [5] | outcome [6] | outcome [7] | outcome [8] | outcome [9] | Potency [10]

CC(C)NCC(O)c1ccc2ccccc2c1 (stereo unspecified)
inactive: outcome [1] | outcome [2] | outcome [3] | outcome [5] | outcome [6] | outcome [7] | outcome [8] | outcome [9] | Potency [10]

CN(C)C(C)(C)CO
inactive: outcome [1] | outcome [2] | outcome [3] | outcome [5] | outcome [7] | outcome [8] | outcome [9] | Potency [10]

CCCCCC(C)O (stereo unspecified)
inactive: outcome [1] | outcome [2] | outcome [3] | outcome [5] | outcome [6] | outcome [7] | outcome [8] | outcome [9] | Potency [10]

CCC(=O)Oc1ccc2c(c1)CC[C@@H]1[C@@H]2CC[C@@]2(C)[C@H]1C[C@@H](OC(=O)CC)[C@@H]2OC(=O)CC
inactive: outcome [1] | outcome [2] | outcome [3] | outcome [5] | outcome [7] | outcome [8] | outcome [9] | Potency [10]

C=CCCCCCCCCC(=O)OCCCC
inactive: outcome [1] | outcome [2] | outcome [3] | outcome [5] | outcome [6] | outcome [7] | outcome [8] | outcome [9] | Potency [10]

CCC(=O)c1c(O)cc(O)cc1O
inactive: outcome [2] | outcome [4] | outcome [5] | outcome [6] | outcome [7] | outcome [8] | outcome [9] | Potency [10]

CC(=O)C(C)O (stereo unspecified)
inactive: outcome [1] | outcome [2] | outcome [3] | outcome [5] | outcome [6] | outcome [7] | outcome [8] | outcome [9] | Potency [10]

CC(C)Cn1cnc2c1c(=O)n(C)c(=O)n2C
inactive: outcome [1] | outcome [2] | outcome [3] | outcome [5] | outcome [6] | outcome [7] | outcome [8] | outcome [9] | Potency [10]

N[C@@H](Cc1ccc(O)cc1)C(=O)O
inactive: viability change, negative = cytotoxic [1] 7.41% [at 6.95 µM] | activation [2] -0.279% [at 6.95 µM] | activity, negative = cytotoxic [3] 9.74% [at 6.95 µM] | activity change, negative = cytotoxicity [5] 2.71% [at 6.95 µM] | activity, negative = cytotoxicity [6] 1.78% [at 8.39 µM] | activity change, negative = inhibition [7] 1.55% [at 8.39 µM] | viability change, negative = cytotoxic [8] 1.17% [at 6.97 µM] | activation [9] -1.16% [at 6.97 µM] | activation [10] 0.71% [at 6.98 µM]

CCC(=O)CC
inactive: outcome [2] | outcome [4] | outcome [5] | outcome [6] | outcome [7] | outcome [8] | outcome [9] | Potency [10]

CO[C@@]1(NC(=O)Cc2cccs2)C(=O)N2C(C(=O)O)=C(COC(N)=O)CS[C@@H]21
inactive: outcome [1] | outcome [2] | outcome [3] | outcome [5] | outcome [6] | outcome [7] | outcome [8] | outcome [9] | Potency [10]
